In PubChem BioAssay (Tox21):
Results filed as inconclusive are left out. Active and inactive are the calls of the source. Unless noted, the call rests on the fitted dose curve.

Key:
[1] = Nuclear factor erythroid 2-related factor 2/antioxidant responsive element (Nrf2/ARE) small molecule agonists: qHTS cell viability counter screen in human keratinocytes (AID 1919968; active means well fitted curve in the direction sought with a large enough effect in the repeat runs; an effect the other way counts as inactive or inconclusive; further: nearly all actives have a fitted effect of over 55% in size)
Summary of the method: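 HaCaT ARE reporter line, 1,500 cells/well; 5 h settle, 37 C/5% CO2; cpd in DMSO pinned; 23 h exposure; CellTiter-Fluor, 1 h; fluorescence.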

[2] = Nuclear factor erythroid 2-related factor 2/antioxidant responsive element (Nrf2/ARE) small molecule agonists: luciferase reporter gene qHTS assay in human keratinocytes (AID 1919969); further: nearly all actives have a fitted effect of over 35% in size; further: potency means the concentration at half of the fitted maximal effect
[3] = molecular target: Gonadotropin-releasing hormone receptor (Homo sapiens) (UniProt P30968); assay: Human gonadotropin-releasing hormone receptor (GnRHR) small molecule agonists, calcium flux assay in GnRHR-HEK293 cells (AID 1920063); further: nearly all actives have a fitted effect of over 35% in size
Summary of the method: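 GnRHR-HEK293, 1500 cells/well, 18 h 37 C/5% CO2; Ca dye 1 h 37 C; cpd pinned (DMSO), agonist mode; kinetic FL 480/540, 3 min, 1 s reads; 15 conc, n=3.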

[4] = molecular target: KiSS-1 receptor (Homo sapiens) (UniProt Q969F8); assay: Human kisspeptin (KISS1R) small molecule agonists, calcium flux assay in KISS1R-HEK293 cells (AID 1920064; active means well fitted curve in the direction sought with a large enough effect in the repeat runs; an effect the other way counts as inactive or inconclusive)
Summary of the method: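 Stable human KISS1R HEK293 line; 18 h plating, 37 C/5% CO2; calcium dye 1 h 37 C; compound pin transfer; kinetic fluorescence Ex/Em 480/540, 3 min.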

[5] = G protein-coupled receptor (GPCR) small molecule agonists, calcium flux assay: HEK293 wild type cell line counter screen (AID 1920065)
Summary of the method: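 Kinetic fluorescence at Ex/Em 480/540, recorded every second over 3 min, served as the read-out after compound addition. Each compound was tested at 15 concentrations in triplicate on cells pre-loaded with calcium dye for 1 h.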

[6] = p53 small molecule agonists, cell-based qHTS assay with rat liver microsomes (AID 1963578)
Summary of the method: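 p53RE-bla cells were exposed to compounds together with rat liver microsomes (0.5 mg/mL final) and NADPH (0.5 mg/mL final) for 16 h at 37 C, then read by LiveBLAzer beta-lactamase fluorescence after 2 h at room temperature.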

[7] = p53 small molecule agonists, cell-based qHTS assay with human liver microsomes: qHTS cell viability counter screen (AID 1963579); further: nearly all actives have a fitted effect of over 45% in size; further: potency means the concentration at half of the fitted maximal effect
Summary of the method: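 p53RE-bla cells (4,000/well) were pre-incubated 5 h at 37 C, then given compounds in DMSO plus human liver microsomes (0.5 mg/mL final) and NADPH (0.5 mg/mL final) for 16 h at 37 C. Viability was read by CellTiter-Glo luminescence.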

[8] = p53 small molecule agonists, cell-based qHTS assay: qHTS cell viability counter screen (AID 1963581); further: nearly all actives have a fitted effect of over 45% in size
Summary of the method: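 HCT-116 p53RE-bla cells, 4,000/well, plated 5 h before compound pin transfer; 16 h at 37 C; bla substrate 2 h RT; then CellTiter-Glo, 30 min RT, luminescence.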

[9] = p53 small molecule agonists, cell-based qHTS assay (AID 1963582; active means well fitted activation curve with a large enough effect in the signal ratio in the repeat runs, not every such curve was filed as active; the % refers to the signal ratio)
Summary of the method: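 Reporter line: p53RE-bla. Pre-incubation 5 h, 37 C, 5% CO2; compound (DMSO, pin tool) 16 h, 37 C; B/G FRET substrate 2 h RT; fluorescence intensity read.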

[10] = molecular target: 5-hydroxytryptamine receptor 2A (Homo sapiens) (UniProt P28223); assay: 5-hydroxytryptamine receptor 2A (HTR2A) small molecule antagonists, cell-based qHTS assay (AID 1963586); further: nearly all actives have a fitted effect of over 45% in size
Summary of the method: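 Antagonist-mode intracellular calcium assay: DOI (4 nM) added after 5 min compound pre-incubation at room temperature to dye-loaded HTR2A-CHO cells. Fluorescence followed for 3 min, sampled every second.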

[11] = molecular target: 5-hydroxytryptamine receptor 2A (Homo sapiens) (UniProt P28223); assay: 5-hydroxytryptamine receptor 2A (HTR2A) small molecule agonists, cell-based qHTS assay (AID 1963587); further: nearly all actives have a fitted effect of over 30% in size
Summary of the method: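 CHO cells stably expressing human HTR2A, plated 18 h, loaded with calcium dye 1 h at 37 C. Agonist mode: compounds added and intracellular calcium fluorescence recorded kinetically for 2 min at 1 sec intervals.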

[12] = molecular target: Muscarinic acetylcholine receptor M1 (Homo sapiens) (UniProt P11229); assay: Cholinergic receptor muscarinic 1 (CHRM1) small molecule antagonists, cell-based qHTS assay (AID 1963588); further: nearly all actives have a fitted effect of over 40% in size
Summary of the method: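 CHRM1-CHO calcium-flux assay, antagonist mode. Cells were seeded 18 h, dye-loaded 1 h at 37 C and given compound for 5 min at RT, then acetylcholine was added at 50nM. FDSS fluorescence was read 3 min; 15 concentrations, three runs.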

[13] = molecular target: Muscarinic acetylcholine receptor M1 (Homo sapiens) (UniProt P11229); assay: Cholinergic receptor muscarinic 1 (CHRM1) small molecule agonists, cell-based qHTS assay (AID 1963589); further: nearly all actives have a fitted effect of over 35% in size
Summary of the method: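 Human M1 in stable CHO line; 18 h plating, 1 h dye load 37 C; cpd added (agonist mode); Ca2+ fluorescence kinetic read, 1 s intervals; 15 conc, 3 runs.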

[14] = cAMP Responsive Elements (CRE) small molecule agonists, cell-based qHTS assay (AID 1963590)
Summary of the method: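 HEK 293T CRE-bla, 2,000 cells/well, 18 h preincubation 37 C/5% CO2; cpds (DMSO) pinned, 3 h; LiveBLAzer B/G FRET substrate, 2 h RT.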

[15] = cAMP Responsive Elements (CRE) small molecule antagonists, cell-based qHTS assay (AID 1963591; active means well fitted inhibition curve with a large enough effect in the signal ratio in the repeat runs, not every such curve was filed as active; the % refers to the signal ratio)
Summary of the method: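 Beta-lactamase reporter read by FRET substrate (LiveBLAzer B/G) after 2 h at room temperature. CRE-bla HEK293T cells had received compound plus 0.25 uM (final) NKH477 for 3 h at 37 °C.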

[16] = molecular target: Beta-2 adrenergic receptor (Homo sapiens) (UniProt P07550); assay: Adrenergic beta2 receptor (ADRB2) small molecule antagonists, cell-based qHTS assay (AID 1963592); further: series mostly up to about 92 µM; nearly all actives have a fitted effect of over 50% in size
Summary of the method: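 Cells (CHO, stable ADRB2 overexpression) incubated 18-20hr at 37C; compounds added from DMSO; agonist mix (1nM isoproterenol, 100uM IBMX, 25uM Ro-20-1724) added; 0.5hr RT; d2-cAMP and anti-cAMP-cryptate added; 1hr RT; 665/615 nm read.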

[17] = molecular target: D(2) dopamine receptor (Homo sapiens) (UniProt P14416); assay: Dopamine D2 receptor (DRD2) small molecule agonists, cell-based qHTS assay (AID 1963594); further: nearly all actives have a fitted effect of over 35% in size
Summary of the method: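 HEK293 cells stably expressing human DRD2, pre-treated with PDE inhibitor Ro20-1724 (0.1 mM final) and compound 10 min at room temperature, then stimulated with NKH477 (200nM […]) for 30 min. cAMP read by HTRF (665/620 nm).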

[18] = molecular target: D(2) dopamine receptor (Homo sapiens) (UniProt P14416); assay: Dopamine D2 receptor (DRD2) small molecule antagonists, cell-based qHTS assay (AID 1963595; active means well fitted inhibition curve with a large enough effect in the signal ratio in the repeat runs, with a control signal flat; the % refers to the signal ratio)
Summary of the method: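 Human DRD2 antagonist qHTS measuring cAMP by HTRF. The cells are exposed to compound for 10 min, then to NKH477 (200 nM) and quinpirole (12 nM) for 30 min at RT, with Ro20-1724 (0.1 mM) present throughout.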

[19] = p53 small molecule agonists, cell-based qHTS assay with rat liver microsomes: qHTS cell viability counter screen (AID 1963580); further: nearly all actives have a fitted effect of over 45% in size
Summary of the method: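 Viability is assessed in parallel with the p53 reporter read: HCT-116 p53RE-bla cells receive compounds plus rat microsomes and NADPH (0.5 mg/mL final apiece), incubate 16 h at 37 C, and then CellTiter-Glo luminescence is recorded.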
On the % scale 0 is the no-effect control and ±100 the full control effect.

Chain of KiSS-1 receptor (Homo sapiens) (Q969F8 whole entry, looked up): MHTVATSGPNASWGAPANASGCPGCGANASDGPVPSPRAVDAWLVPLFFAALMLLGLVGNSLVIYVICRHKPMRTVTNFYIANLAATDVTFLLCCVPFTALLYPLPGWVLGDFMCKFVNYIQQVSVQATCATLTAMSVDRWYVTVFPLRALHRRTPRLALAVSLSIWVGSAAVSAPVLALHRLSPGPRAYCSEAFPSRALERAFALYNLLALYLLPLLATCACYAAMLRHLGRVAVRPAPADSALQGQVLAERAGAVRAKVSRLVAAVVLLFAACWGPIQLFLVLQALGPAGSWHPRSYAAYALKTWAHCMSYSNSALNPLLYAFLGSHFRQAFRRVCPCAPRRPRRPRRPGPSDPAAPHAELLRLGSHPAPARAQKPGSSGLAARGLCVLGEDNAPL
Chain of D(2) dopamine receptor (Homo sapiens) (P14416 whole entry, looked up): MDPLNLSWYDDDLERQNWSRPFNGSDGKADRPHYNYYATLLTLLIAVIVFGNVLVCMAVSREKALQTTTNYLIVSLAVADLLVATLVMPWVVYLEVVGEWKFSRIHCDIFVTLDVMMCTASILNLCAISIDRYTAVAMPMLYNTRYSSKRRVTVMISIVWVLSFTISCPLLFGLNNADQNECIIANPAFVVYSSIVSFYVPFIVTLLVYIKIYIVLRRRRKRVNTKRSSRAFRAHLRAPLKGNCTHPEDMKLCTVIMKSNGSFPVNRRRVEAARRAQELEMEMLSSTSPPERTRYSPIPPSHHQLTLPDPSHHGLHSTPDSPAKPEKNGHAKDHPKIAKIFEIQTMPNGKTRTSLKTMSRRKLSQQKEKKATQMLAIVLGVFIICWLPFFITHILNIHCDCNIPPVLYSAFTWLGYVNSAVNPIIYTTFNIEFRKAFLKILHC
Chain of Muscarinic acetylcholine receptor M1 (Homo sapiens) (P11229 whole entry, looked up): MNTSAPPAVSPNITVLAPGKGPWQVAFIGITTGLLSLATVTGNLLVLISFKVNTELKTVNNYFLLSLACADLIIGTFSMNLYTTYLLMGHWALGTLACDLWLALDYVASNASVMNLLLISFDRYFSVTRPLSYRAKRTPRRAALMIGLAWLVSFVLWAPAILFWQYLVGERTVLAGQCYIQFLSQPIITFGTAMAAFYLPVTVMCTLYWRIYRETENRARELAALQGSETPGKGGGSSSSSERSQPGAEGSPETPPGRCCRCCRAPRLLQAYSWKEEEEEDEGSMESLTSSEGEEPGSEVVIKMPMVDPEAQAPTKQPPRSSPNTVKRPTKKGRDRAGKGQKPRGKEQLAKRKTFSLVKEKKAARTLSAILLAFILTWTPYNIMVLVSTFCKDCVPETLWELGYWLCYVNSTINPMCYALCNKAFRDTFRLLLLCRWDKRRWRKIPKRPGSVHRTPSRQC
Chain of Beta-2 adrenergic receptor (Homo sapiens) (P07550 whole entry, looked up): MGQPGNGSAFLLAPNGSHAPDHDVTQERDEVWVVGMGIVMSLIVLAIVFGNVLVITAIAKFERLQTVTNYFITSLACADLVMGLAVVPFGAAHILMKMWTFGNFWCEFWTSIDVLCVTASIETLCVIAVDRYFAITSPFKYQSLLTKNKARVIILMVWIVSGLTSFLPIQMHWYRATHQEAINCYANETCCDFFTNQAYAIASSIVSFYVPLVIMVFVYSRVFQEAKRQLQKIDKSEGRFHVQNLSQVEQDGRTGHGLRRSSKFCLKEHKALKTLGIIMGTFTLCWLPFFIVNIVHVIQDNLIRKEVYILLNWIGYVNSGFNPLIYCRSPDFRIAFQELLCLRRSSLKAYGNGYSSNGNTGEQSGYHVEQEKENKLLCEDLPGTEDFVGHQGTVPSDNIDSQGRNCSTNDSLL
Chain of Gonadotropin-releasing hormone receptor (Homo sapiens) (P30968 whole entry, looked up): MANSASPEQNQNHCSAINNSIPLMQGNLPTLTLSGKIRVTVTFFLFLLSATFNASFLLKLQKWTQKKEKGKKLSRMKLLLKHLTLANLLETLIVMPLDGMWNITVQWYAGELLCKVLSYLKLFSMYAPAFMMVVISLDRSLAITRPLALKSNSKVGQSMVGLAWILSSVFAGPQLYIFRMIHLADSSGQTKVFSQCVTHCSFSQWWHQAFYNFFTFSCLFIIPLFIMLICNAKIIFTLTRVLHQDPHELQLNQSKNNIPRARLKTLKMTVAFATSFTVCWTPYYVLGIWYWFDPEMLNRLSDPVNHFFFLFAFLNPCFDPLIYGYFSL
Chain of 5-hydroxytryptamine receptor 2A (Homo sapiens) (P28223 whole entry, looked up): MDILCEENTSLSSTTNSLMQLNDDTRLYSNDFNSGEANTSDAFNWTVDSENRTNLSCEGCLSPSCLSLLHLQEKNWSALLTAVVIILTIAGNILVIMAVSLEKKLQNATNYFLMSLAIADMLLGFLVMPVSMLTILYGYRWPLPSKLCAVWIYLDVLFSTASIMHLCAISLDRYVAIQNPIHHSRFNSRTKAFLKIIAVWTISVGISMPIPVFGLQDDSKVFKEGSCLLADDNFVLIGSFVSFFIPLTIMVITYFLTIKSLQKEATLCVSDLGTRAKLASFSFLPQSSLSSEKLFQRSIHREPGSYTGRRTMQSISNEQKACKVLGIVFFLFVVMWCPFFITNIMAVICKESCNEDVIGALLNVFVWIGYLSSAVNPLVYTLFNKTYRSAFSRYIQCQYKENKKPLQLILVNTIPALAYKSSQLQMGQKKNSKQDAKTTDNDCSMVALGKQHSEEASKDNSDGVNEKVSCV

CC(C)(C)OC(=O)c1ccccc1C(=O)O
inactive: Potency [1] | Potency [2] | Potency [3] | outcome [4] | outcome [5] | Potency [6] | Potency [7] | Potency [8] | Potency [9] | Potency [10] | Potency [11] | Potency [12] | Potency [13] | Potency [14] | Potency [15] | Potency [16] | Potency [17] | Potency [18]

CN1CC(=O)NC1=N
inactive: Potency [1] | Potency [2] | Potency [3] | outcome [4] | outcome [5] | Potency [6] | Potency [19] | Potency [8] | Potency [9] | Potency [10] | Potency [11] | Potency [12] | Potency [13] | Potency [16] | Potency [17] | Potency [18]

CCCCC(CC)COC(=O)COc1ccc(Cl)cc1C (stereo not drawn)
inactive: Potency [1] | Potency [2] | Potency [3] | outcome [4] | outcome [5] | Potency [6] | Potency [7] | Potency [19] | Potency [9] | Potency [10] | Potency [11] | Potency [12] | Potency [13] | Potency [14] | Potency [15] | Potency [17] | Potency [18]

COCCO
inactive: Potency [1] | Potency [2] | Potency [3] | outcome [4] | outcome [5] | Potency [6] | Potency [9] | Potency [10] | Potency [11] | Potency [12] | Potency [13] | Potency [14] | Potency [15] | Potency [17] | Potency [18]

O=C(O)Cc1cn(-c2ccccc2)nc1-c1ccc(Cl)cc1
inactive: Potency [1] | Potency [2] | Potency [3] | outcome [4] | outcome [5] | Potency [6] | Potency [7] | Potency [19] | Potency [9] | Potency [10] | Potency [11] | Potency [12] | Potency [13] | Potency [16] | Potency [17] | Potency [18]

CC(C)OCC1CO1 (stereo not drawn)
inactive: Potency [1] | Potency [3] | outcome [4] | outcome [5] | Potency [6] | Potency [19] | Potency [9] | Potency [10] | Potency [11] | Potency [12] | Potency [13] | Potency [14] | Potency [15] | Potency [16] | Potency [17]
active: Potency [2] 30.5 µM

CN(C)CCN1C(=O)c2ccccc2N(C)c2ccccc21
inactive: Potency [1] | Potency [2] | Potency [3] | outcome [4] | outcome [5] | Potency [6] | Potency [7] | Potency [19] | Potency [9] | Potency [11] | Potency [13] | Potency [14] | Potency [15] | Potency [16] | Potency [17] | Potency [18]

O=C(O)c1cccc(Cl)n1
active: Potency [2] 68.6 µM | Potency [7] 40.8 µM
inactive: Potency [1] | Potency [3] | outcome [4] | outcome [5] | Potency [6] | Potency [19] | Potency [9] | Potency [10] | Potency [11] | Potency [12] | Potency [13] | Potency [16] | Potency [17] | Potency [18]

CCN1CCCC1CNC(=O)c1cc(S(N)(=O)=O)ccc1OC (stereo not drawn)
inactive: Potency [1] | Potency [2] | Potency [3] | outcome [4] | outcome [5] | Potency [6] | Potency [7] | Potency [19] | Potency [16] | Potency [17]

C=C(C)C(=O)OCCCC
inactive: Potency [1] | Potency [2] | Potency [3] | outcome [4] | outcome [5] | Potency [6] | Potency [7] | Potency [19] | Potency [9] | Potency [10] | Potency [11] | Potency [12] | Potency [13] | Potency [15] | Potency [16] | Potency [17] | Potency [18]

O=Cc1ccc(F)c(Br)c1
inactive: Potency [1] | Potency [2] | Potency [3] | outcome [4] | outcome [5] | Potency [7] | Potency [19] | Potency [8] | Potency [9] | Potency [10] | Potency [11] | Potency [13] | Potency [14] | Potency [15] | Potency [16] | Potency [17]

COc1cccc(O)c1O
inactive: Potency [1] | Potency [3] | outcome [4] | outcome [5] | Potency [6] | Potency [19] | Potency [9] | Potency [10] | Potency [11] | Potency [12] | Potency [13] | Potency [14] | Potency [16]
active: Potency [2] 28.4 µM

C/C=C/C(=O)CC
inactive: activity change, negative = cytotoxicity [1] -0.853% [at 19 µM] | activity change [3] 1.75% [at 11.8 µM, active compounds read high] | activation [4] -0.292% [at 15.8 µM] | activation [5] 0.719% [at 11.8 µM] | activation [6] -0.406% [at 13.6 µM] | activity change, negative = cytotoxicity [8] 7.07% [at 13.5 µM] | activation [9] -2.81% [at 13.5 µM] | activity, negative = inhibition [10] 10.6% [at 12.7 µM] | activation [11] -1.41% [at 15.9 µM] | activity, negative = inhibition [12] 37.8% [at 12.6 µM] | activation [13] 0.129% [at 15.8 µM] | activation [14] -0.284% [at 19 µM] | activity change, negative = inhibition [15] 1.47% [at 18.9 µM] | activity change, negative = inhibition [16] 3.38% [at 19 µM] | activation [17] -9.38% [at 19 µM] | activity change, negative = inhibition [18] 0.284% [at 18.9 µM]
active: Potency [2] 10.5 µM

CCCCC(=O)OCC(=O)[C@H]1[C@H](C)C[C@H]2[C@@H]3C[C@H](F)C4=CC(=O)C=C[C@]4(C)[C@@]3(F)[C@@H](O)C[C@@]21C
inactive: Potency [1] | Potency [2] | Potency [3] | outcome [4] | outcome [5] | Potency [6] | Potency [7] | Potency [8] | Potency [9] | Potency [10] | Potency [11] | Potency [12] | Potency [13] | Potency [15] | Potency [17] | Potency [18]

Cc1cccc2sc(N)nc12
inactive: Potency [1] | Potency [2] | Potency [3] | outcome [4] | outcome [5] | Potency [6] | Potency [7] | Potency [19] | Potency [9] | Potency [10] | Potency [11] | Potency [12] | Potency [13] | Potency [14] | Potency [15] | Potency [16] | Potency [17] | Potency [18]
